From PubChem BioAssay (EPA / NIEHS)
Records with an inconclusive call do not appear. Active and inactive are the calls of the source. How the source made its calls: active means hit-call score of the fitted dose curve at least 0.9, where 1 is the maximum; inconclusive means response in the unintended direction; inactive means score below 0.9.

biological target: human FYN Proto-Oncogene, Src family Tyrosine Kinase (Fyn), FYN (gene 2534) (UniProt P06241); assay: NVS_ENZ_hFyn: NovaScreen (NVS) Enzymatic Assay for human FYN Proto-Oncogene, Src family Tyrosine Kinase (Fyn) (AID 2283161)
Sequence (P06241 whole entry, looked up): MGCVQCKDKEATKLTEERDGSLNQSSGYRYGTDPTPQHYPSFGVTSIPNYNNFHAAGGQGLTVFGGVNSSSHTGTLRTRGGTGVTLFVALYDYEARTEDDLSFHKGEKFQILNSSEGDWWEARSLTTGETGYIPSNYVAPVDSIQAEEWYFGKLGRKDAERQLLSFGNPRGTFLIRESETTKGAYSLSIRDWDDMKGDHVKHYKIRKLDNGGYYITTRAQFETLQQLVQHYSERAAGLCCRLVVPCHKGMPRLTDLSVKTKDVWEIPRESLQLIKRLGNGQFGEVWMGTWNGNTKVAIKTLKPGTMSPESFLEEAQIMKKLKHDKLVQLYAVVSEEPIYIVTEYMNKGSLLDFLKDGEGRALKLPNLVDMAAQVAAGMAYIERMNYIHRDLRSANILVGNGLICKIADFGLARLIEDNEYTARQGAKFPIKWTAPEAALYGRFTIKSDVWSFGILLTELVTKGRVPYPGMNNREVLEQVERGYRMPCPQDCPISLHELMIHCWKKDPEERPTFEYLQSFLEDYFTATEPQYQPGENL
Method in brief: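 Cell-free kinase activity read by fluorescence after mobility-shift separation of substrate and product, 1 h post-dose. Initial single concentration 25 uM in duplicate, then concentration-response follow-up; DMSO baseline.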

Row | Structure (SMILES) | outcome | AC50
1 | O=C(O)Cc1cc(I)c(Oc2cc(I)c(O)c(I)c2)c(I)c1 | inactive | –
2 | CCCCCCCC(=O)O | inactive | –
3 | CCN(CC)CCNc1ccc(CNC=O)c2sc3ccc(OC)cc3c(=O)c12 | – | 2.1 µM (active)
4 | CCC(=C(c1ccc(O)cc1)c1ccc(OCCN(C)C)cc1)c1ccccc1 | inactive | –

biological target: Glycogen synthase kinase-3 beta (Homo sapiens) (UniProt P49841); assay: NVS_ENZ_hGSK3b: NovaScreen (NVS) Enzymatic Assay for human Glycogen Synthase Kinase-3 beta (GSK3b) (AID 2283165)
Sequence (P49841 whole entry, looked up): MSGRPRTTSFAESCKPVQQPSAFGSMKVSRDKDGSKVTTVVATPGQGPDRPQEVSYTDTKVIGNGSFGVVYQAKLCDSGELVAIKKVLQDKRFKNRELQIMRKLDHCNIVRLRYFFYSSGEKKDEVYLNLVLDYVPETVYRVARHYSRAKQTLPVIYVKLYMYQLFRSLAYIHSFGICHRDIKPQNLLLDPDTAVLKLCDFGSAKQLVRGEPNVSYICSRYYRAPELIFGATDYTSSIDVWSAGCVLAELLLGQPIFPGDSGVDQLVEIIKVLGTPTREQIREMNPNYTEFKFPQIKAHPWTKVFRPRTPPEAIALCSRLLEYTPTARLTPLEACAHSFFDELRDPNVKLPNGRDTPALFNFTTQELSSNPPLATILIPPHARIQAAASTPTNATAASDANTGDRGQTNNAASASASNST
Method in brief: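 Recombinant enzyme with specific fluorescent substrate, 1 h, product separated by electrophoretic mobility shift. Primary duplicate screen at 25 uM; actives (e.g. 30% inhibition) followed in singleton concentration-response to 50 uM. Signal loss fitted versus DMSO.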

Row | Structure (SMILES) | outcome | AC50
5 | O=[N+]([O-])c1ccc(O)cc1 | inactive | –
6 | Oc1cccc(O)c1 | inactive | –
7 | CCCCCCCCC(=O)O | inactive | –
8 | O=c1c(-c2ccc(O)cc2)coc2cc(O)ccc12 | inactive | –
9 | CCCCCCCCOC(=O)CCCCCCCCC(=O)OCCCCCCCC | inactive | –
10 | O=C(O)Cc1cc(I)c(Oc2cc(I)c(O)c(I)c2)c(I)c1 | inactive | –
11 | COCC(C)OCC(C)O (stereo not given) | inactive | –
12 | Cc1oc(-c2ccccc2)nc1CCOc1ccc(C[C@H](Nc2ccccc2C(=O)c2ccccc2)C(=O)O)cc1 | inactive | –
13 | CC(C)(C)c1ccc(O)c(C(C)(C)C)c1 | inactive | –
14 | CC(C)(C)c1cc(C(C)(C)C)c(O)c(C(C)(C)C)c1 | inactive | –
15 | CCOC(=O)CC(O)(CC(=O)OCC)C(=O)OCC | inactive | –
16 | ClC1=C(Cl)C(Cl)(Cl)C(Cl)=C1Cl | inactive | –
17 | N#C[C@@H]1CC(F)(F)CN1C(=O)CNC1CC2CCC(C1)N2c1ncccn1 (stereo not given in full) | inactive | –
18 | Cc1cc(CCN2CCN(c3nsc4ccccc34)CC2)cc2c1NC(=O)CC2(C)C | inactive | –
19 | CCCCCCCCCCCCc1ccccc1S(=O)(=O)O | – | 14.2 µM (active)

biological target: human c-Jun N-terminal Kinases (JNK2), MAPK9 (gene 5601) (UniProt P45984); assay: NVS_ENZ_hJNK2: NovaScreen (NVS) Enzymatic Assay for human c-Jun N-terminal Kinases (JNK2) (AID 2283171)
Sequence (P45984 whole entry, looked up): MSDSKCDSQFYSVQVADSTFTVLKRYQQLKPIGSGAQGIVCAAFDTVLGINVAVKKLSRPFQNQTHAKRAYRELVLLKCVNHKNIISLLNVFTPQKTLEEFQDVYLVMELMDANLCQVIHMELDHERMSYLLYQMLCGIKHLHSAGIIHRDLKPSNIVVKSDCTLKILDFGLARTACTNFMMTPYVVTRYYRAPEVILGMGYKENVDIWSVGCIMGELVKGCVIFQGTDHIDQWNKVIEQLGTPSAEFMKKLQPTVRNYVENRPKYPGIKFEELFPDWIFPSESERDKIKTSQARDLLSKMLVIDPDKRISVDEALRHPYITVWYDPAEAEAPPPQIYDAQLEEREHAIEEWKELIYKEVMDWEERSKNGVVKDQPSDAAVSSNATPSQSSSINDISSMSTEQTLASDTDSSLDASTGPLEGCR
Method in brief: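 Chemicals first tested in duplicate at 25 uM, then in singleton concentration series up to 50 uM, against extracted JNK2 enzyme. Activity loss read by fluorescence with mobility-shift separation 1 h post-dose; DMSO baseline.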

Row | Structure (SMILES) | outcome | AC50
20 | O=C(O)Cc1cc(I)c(Oc2cc(I)c(O)c(I)c2)c(I)c1 | inactive | –
21 | CCN(CC)CCNc1ccc(CNC=O)c2sc3ccc(OC)cc3c(=O)c12 | inactive | –
22 | N#C[C@@H]1CC(F)(F)CN1C(=O)CNC1CC2CCC(C1)N2c1ncccn1 (stereo not given in full) | inactive | –
23 | CCCCCCCCCCCCc1ccccc1S(=O)(=O)O | – | 29.6 µM (active)

biological target: Mitogen-activated protein kinase 3 (Homo sapiens) (UniProt P27361); assay: NVS_ENZ_hMAPK3: NovaScreen (NVS) Enzymatic Assay for human Mitogen-Activated Protein Kinase 3 (MAPK 3) (AID 2283177)
Sequence (P27361 whole entry, looked up): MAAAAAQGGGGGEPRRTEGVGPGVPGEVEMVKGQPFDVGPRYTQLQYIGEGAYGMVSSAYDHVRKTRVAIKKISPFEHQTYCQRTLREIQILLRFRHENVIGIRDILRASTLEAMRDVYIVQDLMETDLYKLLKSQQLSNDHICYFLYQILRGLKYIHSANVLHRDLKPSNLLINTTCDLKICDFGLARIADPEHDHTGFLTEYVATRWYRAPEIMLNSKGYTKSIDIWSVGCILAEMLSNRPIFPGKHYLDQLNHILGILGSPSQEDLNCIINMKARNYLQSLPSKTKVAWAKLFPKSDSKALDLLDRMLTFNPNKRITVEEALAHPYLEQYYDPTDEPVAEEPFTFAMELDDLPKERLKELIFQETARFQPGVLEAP
Method in brief: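 Chemicals were first tested in duplicate at 25 uM, with hits re-run as concentration series (max 50 uM). Recombinant enzyme activity, measured 1 h post-dose in a cell-free format, was read by fluorescence/mobility shift relative to DMSO.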

Row | Structure (SMILES) | outcome | AC50
24 | O=C(O)Cc1cc(I)c(Oc2cc(I)c(O)c(I)c2)c(I)c1 | inactive | –
25 | CCCCCCCC(=O)O | inactive | –
26 | O=C(O)c1ccccc1C(c1ccc(O)cc1)c1ccc(O)cc1 | inactive | –
27 | N#C[C@@H]1CC(F)(F)CN1C(=O)CNC1CC2CCC(C1)N2c1ncccn1 (stereo not given in full) | inactive | –
28 | CCCCCCCCCCCCc1ccccc1S(=O)(=O)O | – | 18 µM (active)

biological target: human MAP Kinase-Activated Protein Kinase 2 (MAPKAPK2), MAPKAPK2 (gene 9261) (UniProt P49137); assay: NVS_ENZ_hMAPKAPK2: NovaScreen (NVS) Enzymatic Assay for human MAP Kinase-Activated Protein Kinase 2 (MAPKAPK2) (AID 2283178)
Sequence (P49137 whole entry, looked up): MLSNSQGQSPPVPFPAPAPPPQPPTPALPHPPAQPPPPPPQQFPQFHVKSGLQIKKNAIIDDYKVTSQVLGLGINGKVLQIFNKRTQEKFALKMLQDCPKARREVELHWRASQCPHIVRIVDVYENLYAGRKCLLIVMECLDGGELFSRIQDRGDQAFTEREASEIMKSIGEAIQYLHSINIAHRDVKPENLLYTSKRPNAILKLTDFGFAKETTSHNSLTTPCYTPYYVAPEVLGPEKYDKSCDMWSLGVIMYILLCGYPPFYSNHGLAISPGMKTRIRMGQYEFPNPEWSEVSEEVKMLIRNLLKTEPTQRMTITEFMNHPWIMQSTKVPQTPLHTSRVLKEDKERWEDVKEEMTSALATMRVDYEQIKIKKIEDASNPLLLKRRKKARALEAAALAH
Method in brief: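 Chemicals screened in duplicate at 25 uM, then to 50 uM top concentration in concentration-response, against recombinant human MAPKAPK2; substrate conversion read 1 hr post-dosing by fluorescence after electrophoretic mobility-shift separation, loss-of-signal relative to DMSO.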

Row | Structure (SMILES) | outcome | AC50
29 | O=[N+]([O-])c1ccc(O)cc1 | inactive | –
30 | OC1CCC(C2CCCCC2)CC1 (stereo not given) | inactive | –
31 | OCCC(F)(F)C(F)(F)C(F)(F)C(F)(F)C(F)(F)C(F)(F)C(F)(F)C(F)(F)F | inactive | –
32 | CC[C@H](c1ccc(O)cc1)[C@@H](CC)c1ccc(O)cc1 | inactive | –
33 | CCCCCCCCCCCCc1ccccc1S(=O)(=O)O | – | 26.5 µM (active)

biological target: Collagenase 3 (Homo sapiens) (UniProt P45452); assay: NVS_ENZ_hMMP13: NovaScreen (NVS) Enzymatic Assay for human Matrix Metalloproteinase-13 (MMP13) (AID 2283182)
Method in brief: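 Recombinant MMP13 cleaving fluorescent substrate, cell-free, measured 1 h after dosing. Primary duplicate screen at 25 uM; actives tested in concentration-response up to 50 uM; loss of signal relative to DMSO.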

Row | Structure (SMILES) | AC50
34 | Cc1oc(-c2ccccc2)nc1CCOc1ccc(C[C@H](Nc2ccccc2C(=O)c2ccccc2)C(=O)O)cc1 | 7.33 µM (active)
35 | CCc1nn(C2CCCCC2)c2cc(C3(C#N)CCC(C(=O)O)CC3)ccc12 (stereo not given) | 19.4 µM (active)
36 | CCCCCCCCCCCCc1ccccc1S(=O)(=O)O | 31.8 µM (active)

biological target: human Matrix Metalloproteinase-7 (MMP7), MMP7 (gene 4316) (UniProt P09237); assay: NVS_ENZ_hMMP7: NovaScreen (NVS) Enzymatic Assay for human Matrix Metalloproteinase-7 (MMP7) (AID 2283183)
Sequence (P09237 whole entry, looked up): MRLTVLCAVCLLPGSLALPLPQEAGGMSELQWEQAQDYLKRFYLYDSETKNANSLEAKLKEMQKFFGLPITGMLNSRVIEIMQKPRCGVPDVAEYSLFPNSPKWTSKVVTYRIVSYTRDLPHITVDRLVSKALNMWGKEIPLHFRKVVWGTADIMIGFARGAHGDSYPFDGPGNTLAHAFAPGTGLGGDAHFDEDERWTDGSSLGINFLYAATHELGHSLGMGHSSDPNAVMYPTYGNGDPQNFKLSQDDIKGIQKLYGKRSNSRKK
Method in brief: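 Compounds first tested at 25 uM in duplicate, then at up to 50 uM in concentration series if active. Protease activity measured by fluorescence intensity 1 h after dosing, with fitting relative to DMSO.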

Row | Structure (SMILES) | outcome
37 | O=[N+]([O-])c1ccc(O)cc1 | inactive
38 | COCC(C)OCC(C)O (stereo not given) | inactive
39 | CC[C@H](c1ccc(O)cc1)[C@@H](CC)c1ccc(O)cc1 | inactive
40 | c1ccc2cc3c(ccc4ccccc43)cc2c1 | inactive
